Screening data from PubChem BioAssay.
Sampled rows, rich in hits. Any-hit rate of the full collection: about 3.5%.
MITF inh – blocks human microphthalmia-associated transcription factor; O75030; AlphaScreen MITF homodimerization, bead proximity signal; inhibition, % at 2.6 µM; actives 0.91% (n = 650,000); in the data active = inhibition above about 50%;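 also: 0% = vehicle wells with protein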
Target sequence (O75030 whole entry, looked up): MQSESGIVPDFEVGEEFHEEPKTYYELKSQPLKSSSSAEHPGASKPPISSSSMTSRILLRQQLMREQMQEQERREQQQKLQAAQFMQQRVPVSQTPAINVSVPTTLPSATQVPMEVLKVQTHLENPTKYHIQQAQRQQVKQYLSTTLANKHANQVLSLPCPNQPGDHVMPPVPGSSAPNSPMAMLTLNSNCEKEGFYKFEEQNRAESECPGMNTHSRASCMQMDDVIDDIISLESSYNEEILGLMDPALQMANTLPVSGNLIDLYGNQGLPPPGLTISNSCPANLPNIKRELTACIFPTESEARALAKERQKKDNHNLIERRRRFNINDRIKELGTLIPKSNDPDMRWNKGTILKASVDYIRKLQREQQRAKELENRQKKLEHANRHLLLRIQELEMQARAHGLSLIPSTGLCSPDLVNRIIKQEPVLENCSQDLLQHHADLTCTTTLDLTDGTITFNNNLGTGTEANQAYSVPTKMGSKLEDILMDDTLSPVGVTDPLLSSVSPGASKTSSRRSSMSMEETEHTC
TEAD-YAP block – TEAD-YAP interaction inhibition; HEK-TIYL cells, TEAD-Gal4/YAP UAS-luciferase luminescence; inhibition, % at 9.12 µM; actives 1.4% (n = 640,000); in the data active = inhibition above about 32%;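 also: 0% = median of test compound wells and 100% = reference inhibitor wells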
FBW7 activator – human FBW7 E3 ligase activation, primary screen | actives 0.13% (n = 650,000) | normalized activity (activation), % at 26.1 µM | AlphaScreen FBW7–phospho-cyclin E peptide binding, activator screen | Q969H0; in the data active = normalized activity above about 1.9%;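 also: purified mutant Fbw7 with reduced substrate affinity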
GPR151 ag – activators of human GPR151; Q8TDV0; PathHunter beta-arrestin GPR151 cells, luminescence; activation, % at 11.2 µM; actives 1% (n = 650,000); in the data active = activation above about 4.9%;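 also: 0% = median of compound wells and 100% = cells with positive control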
GPR151 conf act – human GPR151 activation, confirmation screen; shares compounds with GPR151 ag; GPR151 PathHunter beta-arrestin cells, luminescence, 90 min; % of EA-reagent control over plate median; activation, % at 11.2 µM; 6,700 tested, under 10 active;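 active = mean percent activation across replicates above the confirmation screen cutoff of 4.91%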
GPR119 counter – counter-screen for GPR151 activators: effect on human GPR119; activation, % at 11.2 µM; GPR119 PathHunter beta-arrestin cells, luminescence, 90 min; 0 = compound-well median, 100 = enzyme-acceptor control; shares compounds with GPR151 ag; AID 1508611; actives 0.3% (n = 6,700);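 active = mean percent activation in the counterscreen above 29.09%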;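 also: counterscreen on off-target GPR119 to flag nonselective hits from the GPR151 activator screen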
Numbers without * were called inactive; / = no result shown.

SMILES	MITF inh	TEAD-YAP block	FBW7 activator	GPR151 ag	GPR151 conf act	GPR119 counter
Cc1cc2c(c(=O)[nH]1)C(=O)O/C2=C/c1ccc(F)cc1	-2	-14	0	-2	/	/
CC(C)n1cnc2c(Nc3ccc4c(c3)OCO4)nc(Nc3ccccc3)nc21	12	5	0	0	/	/
O=C(NC1CCS(=O)(=O)C1)c1ccc(I)cc1 (stereo unspecified)	1	11	0	-2	/	/
O=C1N[C@@H](Cc2ccccc2)C(=O)N2CCN(C(=O)OCc3ccccc3)C[C@H]12	6	5	0	3	/	/
COc1ccccc1C(=O)Nc1cccc(N2CCC(NCCc3cnccn3)CC2)c1	8	20	0	0	/	/
CCOC(=O)CNC(=O)CNC(=O)CCC(=O)NCC(=O)NCC(=O)OCC	8	2	0	0	/	/
CCCNC(=O)Cn1cnc2c(nnn2-c2cc(C)cc(C)c2)c1=O	0	9	0	7.0*	0	-1
COc1cc(C(Nc2cccc(C)n2)c2ccc3ccc(C)nc3c2O)ccc1O (stereo unspecified)	-6	-1	0	5.2*	0	16
O=C(NCc1ccccc1Br)c1ccco1	7	-3	0	6.1*	-1	-10
C=C(C)c1cccc(C(C)(C)NC(=O)Nc2ccc(C(C)=O)cc2)c1	6	-1	0	0	/	/
O=C1C(Cl)=C(NCCO)C(=O)N1c1ccc(Cl)cc1	25	14	1	5.1*	0	4
Cc1ccc(CC(CC(=O)O)C(=O)O)cc1 (stereo unspecified)	1	-1	0	6.8*	-1	-14
CCc1ccc(NC(=O)C(CC)Sc2nc3cc(OC)c(OC)cc3c(=O)n2CCc2ccc(Cl)cc2)cc1 (stereo unspecified)	-5	-12	0	6.5*	0	-11
CCOC(=O)c1[nH]c(C)c(C(=O)Nc2cccc(OC)c2)c1C	14	-3	0	1	/	/
Cc1cccn2c(=O)c3cc(C(=O)N4CCc5ccccc54)sc3nc12	10	4	0	5.0*	0	6
CCOc1ccc(Nc2nc(NCc3ccco3)c3ccccc3n2)cc1	-3	49*	0	5.1*	0	11
Cc1cccc(N2C(N)=NC(N)=NC2(C)C)c1	18	10	0	-2	/	/
CC(C)[C@@H](OCc1ccccc1)[C@H](C)/C=N/O[C@H](C)c1cn([C@H](CO)Cc2ccccc2)nn1	-1	/	0	6.1*	0	5
COC(=O)c1ccccc1NC(=O)c1cnn(-c2ccccc2)c1C1CCNCC1	-11	-7	0	0	/	/
CC(C)c1ccc(NC(=O)CN(c2ccc(Cl)cc2)S(C)(=O)=O)cc1	-18	-67	0	6.2*	1	14
CC(C)(C)c1ccc(OCCCC(=O)Nc2sc3c(c2C(N)=O)CCCC3)cc1	12	1	0	6.5*	0	8
O=C(NCc1ccc2c(c1)OCO2)c1ccc(Br)s1	2	-2	0	6.2*	0	4
Cc1ccc(/C=C/C(=O)Nc2sc3c(c2C(N)=O)CCCC3)o1	17	-27	0	1	/	/
Cc1cc(C)c(NC(=O)Cn2cnc3c(cnn3-c3ccccc3C)c2=O)c(C)c1	6	-3	0	-1	/	/
CCOc1ccc(/C=C2/N=C(c3ccc(OC)c(Br)c3)OC2=O)cc1	-3	-1	0	1	/	/
SMILES	MITF inh	TEAD-YAP block	FBW7 activator	GPR151 ag	GPR151 conf act	GPR119 counter
CC(=O)c1ccc(N2CCN(Cc3ccoc3)CC2)cc1	20	-17	0	5.9*	-1	-7
c1ccc(CNc2nc(Nc3cccnc3)nc3nc[nH]c23)cc1	-9	15	0	3	/	/
CC(=O)c1cccc(CN2CCCC(CNC(=O)c3cccs3)C2)c1 (stereo unspecified)	-2	3	0	10*	0	-14
O=C(Nc1cc2ccccc2cc1NC(=O)c1ccc(Cl)cc1)c1ccc(Cl)cc1	2	-4	0	5.6*	1	19
Cc1nnc(NC(=O)c2ccc3c(c2)C(=O)N(CC2CCCO2)C3=O)s1 (stereo unspecified)	17	1	0	6.9*	0	9
COc1cc(C#N)ccc1OCC(=O)N(C)Cc1ccc(F)cc1	-15	-11	0	8.0*	1	-8
